# PubChem BioAssay (NCI)
# About 83,000 compounds went through this panel and 20% of them were active in at least one assay; those are over-represented in the sample as a whole.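 Each cell line was grown in a 96-well plate and treated with one concentration of compound for 48 hours. Values below 10 were considered active.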 Calls of active or inactive are those of the source.
# System: HL-60(TB) leukemia
# Test: NCI-60 one-dose screen, 48 h (100 = growth as untreated, 0 = no growth, -100 = all killed)
# Settings: 10 µM unless noted
row,Compound,growth
1,CCOc1ccccc1[C@H]1C(C(=O)c2ccc(Cl)cc2)C2(N[C@@H]1c1ccccc1)C(=O)Nc1ccc(Br)cc12 (some centres undefined),-18.4% (active)
2,CCCCCCCS(=O)(=O)N1CCCC(C(=O)Nc2nc3ccc(NC(=O)c4ccc(F)c(OC)c4F)cc3s2)C1 (centres undefined),66.7% (inactive)
3,COc1ccc(CCC2c3c(cc4c(c3OC)OCO4)CCN2C)cc1 (centres undefined),-37.5% (active)
4,COc1sc(/C=N/NC(=O)c2[nH]c3ccc(Br)cc3c2-c2ccccc2)cc1Cl,-42.8% (active)
5,COC(=O)c1cc(C(=O)C(C)(C)C)n2c3ccccc3c3ccccc3c12,90.4% (inactive)
6,O=C(N/N=C/c1ccc(B(O)O)o1)c1[nH]c2ccc(Br)cc2c1-c1ccccc1,-29.3% (active)
7,C=C1CC[C@@H]2[C@]3(C)COC(c4cn[nH]c4-c4cccc(Cl)c4)O[C@@H]3CC[C@@]2(C)[C@@H]1C/C=C1/C(=O)OCC1O (some centres undefined),-15.1% (active)
8,C#C[C@]1(O)CC[C@H]2[C@@H]3CC=C4c5sc(Nc6cc(C)cc(C)n6)nc5CC[C@]4(C)[C@H]3CC[C@@]21C,-16.4% (active)
9,COc1ccc(N=Nc2c(N)nn3c(N)c(C#N)c(-c4ccccc4)nc23)cc1,80.8% (inactive)
10,O=C(CSc1nnc(-c2c[nH]c3ccccc23)n1-c1ccccc1)c1ccccc1,87.2% (inactive)
11,COc1ccc(/C=C/C(=O)c2ccc(S(=O)(=O)NCCNc3nc(N(C)C)nc(N4CCOCC4)n3)cc2)cc1,67.1% (inactive)
12,CCN(CC)c1ccc(/C=N/Nc2nc(-c3ccc(C)cc3)cs2)c(O)c1,70% (inactive)
13,C=C1CC[C@@H]2[C@]3(C)COC(c4cn[nH]c4-c4ccc(Br)cc4)O[C@@H]3CC[C@@]2(C)[C@@H]1C/C=C1/C(=O)OCC1O (some centres undefined),-8.14% (active)
14,O=C(N/N=C/c1ccoc1)c1[nH]c2ccc(Br)cc2c1-c1ccccc1,-27.3% (active)
15,COc1ccc(/C=C/C(=O)c2ccc(N3CCN(C)CC3)cc2)c(C(F)(F)F)c1,-24.7% (active)
16,CC(C)(C)OC(=O)N1C/C(=C\c2ccc(F)cc2)C(=O)/C(=C/c2ccc(F)cc2)C1,-6.78% (active)
17,COc1cc(/C=N/NC(=O)c2ccc(OCc3nc4ccc(Cl)cc4[nH]3)cc2)cc(OC)c1OC,28.2% (inactive)
18,N#Cc1c(-c2cccc(Cl)c2Cl)cc(-c2ccc3ccccc3c2)[nH]c1=O,83.8% (inactive)
19,COc1cc2oc(-c3cccc(C(=O)Nc4ccc(Cl)cc4)c3)cc(=O)c2c(OCCNC(=O)[C@@H](N)CCC(=O)O)c1OC,81.6% (inactive)
20,COc1ccc(-c2nc3cc(C)ccc3n2CC(=O)N=Nc2c(O)[nH]c3ccccc23)cc1,8.05% (active)

row,Compound,growth
1,C=C1CCC2C3(C)COC(c4ccccc4F)OC3CCC2(C)C1C/C=C1/C(=O)OCC1O (centres undefined),-0.649% (active)
2,CCOC(=O)N/C(=C1/OCCN1C)[P+](c1ccccc1)(c1ccccc1)c1ccccc1,29.9% (inactive)
3,COc1ccc(N=Nc2c(N)nn3c(-c4ccc([N+](=O)[O-])cc4)ccnc23)cc1,85.7% (inactive)
4,CCOc1ccccc1[C@H]1C(C(=O)c2ccc(Cl)cc2)C2(N[C@@H]1c1ccccc1)C(=O)Nc1ccccc12 (some centres undefined),-35.5% (active)
5,Nc1cc2ccccc2c(=O)n1NC(=O)c1ccc(I)cc1,77% (inactive)
6,COc1ccc(-c2ccc(SCC(=O)NCCc3ccc(S(N)(=O)=O)cc3)nn2)cc1,60.5% (inactive)
7,O=c1[nH]n(C(=S)N/N=C/c2ccccc2Cl)c(=O)c2ccccc12,-6.48% (active)
8,Cn1cc(-c2cc3nc(-c4cn(C)c5ncccc45)cc(N)n3n2)c2ccccc21,-44.8% (active)
9,CC(=O)Oc1ccccc1C(=O)[Se]C(=NC1CCCCC1)NC1CCCCC1,-17.5% (active)
10,CCCn1cc(-c2nc(Nc3ccc(C(=O)NCCCCNc4cccc5c4C(=O)N(C4CCC(=O)NC4=O)C5=O)cc3)nc3[nH]ccc23)cn1 (centres undefined),-36.9% (active)
11,COc1ccc(NC(=O)Cn2c3c(sc2=O)[C@H]2[C@@H](O)[C@@H](O)[C@H](O)[C@@H]2CS3)cc1,98.1% (inactive)
12,O=C1NC(=O)c2c1c1c3cc(Br)ccc3[nH]c1c1oc3ccc(F)cc3c21,44.6% (inactive)
13,Nc1nc(-c2ccccc2)c(N=Nc2ccc(Cl)cc2Cl)s1,-31.7% (active)
14,N#Cc1cnn(C(=O)c2ccccc2Br)c1NC(=O)c1ccc(Br)cc1Cl,107% (inactive)
15,O=C(Nc1ccc(OCc2ccc(Cl)cc2)cc1)Nc1ccc(Cl)c(C(F)(F)F)c1,0.65% (active)
16,COc1ccc2[nH]cc(-c3cc4nc(-c5cn(C)c6ncccc56)cc(N)n4n3)c2c1,-35.4% (active)
17,CCOC(=O)C1=C(N)N(c2ccccc2)C2=C(C(=O)CC(C)(C)C2)C1c1ccccc1Cl (centres undefined),-23% (active)
18,O=C1Nc2ccc(Cl)cc2/C1=C/c1cccc(OCc2ccccn2)c1,-25% (active)
19,COc1ccccc1Nc1nnc(-c2c[nH]c3ccccc23)o1,2.38% (active)
